The target in this experiment is Beta-2 adrenergic receptor (Homo sapiens) (UniProt P07550). The experiment is described as follows: Adrenergic beta2 receptor (ADRB2) small molecule agonists, cell-based qHTS assay (AID 1963593).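 Further: CHO cells stably overexpressing human ADRB2.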 An outline of the steps:
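CHO cells stably over-expressing ADRB2 were plated overnight at 37C, then dosed with compounds plus a stimulation mix containing 100uM IBMX and 25uM Ro-20-1724 for 0.5hr at room temperature. cAMP was measured by HTRF competition, 1hr.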

Inconclusive results are not listed. Entries that show only a call come without a potency. A number with no mark means an inactive call. The source made the active and inactive calls. The call rests on the fitted dose curve.

Chain of Beta-2 adrenergic receptor (Homo sapiens) (P07550 whole entry, looked up): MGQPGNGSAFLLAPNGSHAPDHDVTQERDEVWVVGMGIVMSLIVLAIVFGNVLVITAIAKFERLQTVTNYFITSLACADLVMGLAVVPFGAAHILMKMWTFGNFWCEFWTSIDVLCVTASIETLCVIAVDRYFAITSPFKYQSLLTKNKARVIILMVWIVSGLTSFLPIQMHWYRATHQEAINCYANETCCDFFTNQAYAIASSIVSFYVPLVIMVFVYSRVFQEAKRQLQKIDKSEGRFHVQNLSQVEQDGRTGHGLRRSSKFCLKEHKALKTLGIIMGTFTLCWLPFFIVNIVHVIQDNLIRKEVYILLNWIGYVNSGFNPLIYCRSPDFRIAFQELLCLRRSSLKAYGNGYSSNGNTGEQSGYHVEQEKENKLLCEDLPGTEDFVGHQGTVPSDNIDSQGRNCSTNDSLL

As to `CCN(CC)CCOc1ccc(C(O)(Cc2ccc(Cl)cc2)c2ccc(C)cc2)cc1` (stereo not drawn), the Potency entry is “inactive”.

For the compound `Cc1ccc2ccccc2n1`, the Potency entry is “inactive”.

With `Nc1ccc(S(=O)(=O)Nc2ccccc2)cc1`, the Potency result was “inactive”.

Regarding `CCCCOC(=O)C(C)O` (stereo not drawn), the Potency result was “inactive”.

Regarding `CCOC(=O)C(=O)CCCCCCl`, the Potency result was “inactive”.

`Cc1nc2n(c(=O)c1CCN1CCC(c3noc4cc(F)ccc34)CC1)CCC[C@H]2O`: the Potency entry was “inactive”.

With `NCC(=O)O`, the Potency entry was “inactive”.

Take `Clc1cc(Cl)cc(Cl)c1`: the Potency result was “inactive”.

For `Cc1nc(C2CCCCC2)c(-c2ccc(S(N)(=O)=O)c(F)c2)o1`, the Potency entry is “inactive”.

For the compound `COc1ncnc(NS(=O)(=O)c2ccc(N)cc2)c1OC`, the Potency result was “inactive”.

Turning to `FC(F)(F)c1ccc(Cl)cc1Cl`, the Potency entry is “inactive”.

With `CC1OC(=O)C(C)OC1=O` (stereo not drawn), the Potency result is “inactive”.

On to `CO[C@H]1O[C@H](CO)[C@@H](O)[C@H](O)[C@H]1O`, for which the Potency result was “inactive”.

Turning to `C=C(C)CCCC`, the Potency result is “inactive”.

As for `CO/N=C(\C(=O)O)c1csc(NC(=O)CCl)n1`, the Potency result was “inactive”.

For `CN1CCN(c2c(F)cc3c(=O)c(C(=O)O)cn4c3c2SCC4)CC1`, the Potency result is “inactive”.

As to `CC(=O)OCC(C)C`, the Potency entry was “inactive”.

Consider `Nc1ncnc(Nc2ccccc2)n1`, for which the Potency result is “inactive”.

On to `Cc1cc(Br)ccc1NC(=O)CCl`, for which the Potency result is “inactive”.

With `CN(C(=O)CCCOc1ccc2[nH]c(=O)ccc2c1)C1CCCCC1`, the Potency entry was “inactive”.

For the compound `CCCCCCCCCCCC(=O)NCCCN(C)C`, the Potency entry is “inactive”.

For `CCCS(=O)c1ccc2nc(NC(=O)OC)[nH]c2c1` (stereo not drawn), the Potency result is “inactive”.

As for `CC1=NS(=O)(=O)c2cc(Cl)ccc2N1`, the Potency entry is “inactive”.

With `c1ccc2c(CC3=NCCN3)cccc2c1`, the Potency result was “inactive”.

With `C=CC(=O)OCCOCCOC(=O)C=C`, the Potency result was “inactive”.

With `CN(C)CCN(Cc1ccsc1)c1ccccn1`, the Potency entry was “inactive”.

In the case of `CCOC(=O)C(=O)OCC`, the Potency result was “inactive”.

For `CNC(=O)c1cnn(-c2nc(N)c3ncn([C@@H]4O[C@H](CO)[C@@H](O)[C@H]4O)c3n2)c1`, the Potency entry was “inactive”.

Turning to `COc1ccc([C@@H]2Sc3ccccc3N(CCN(C)C)C(=O)[C@@H]2OC(C)=O)cc1`, the Potency entry was “inactive”.

For `CCCCCCCCCCCc1ccccc1`, the Potency entry was “inactive”.

`CCc1cccc(CC)c1`: the Potency entry was “inactive”.

On to `CCOC(=O)c1ccc(OC(=O)CCCCCN=C(N)N)cc1`, for which the Potency entry is “inactive”.

For `C[N+]1(C)CCCC(OC(=O)C(O)(c2ccccc2)c2ccccc2)C1` (stereo not drawn), the Potency entry is “inactive”.

As for `NS(=O)(=O)c1cc(C2(O)NC(=O)c3ccccc32)ccc1Cl` (stereo not drawn), the Potency entry is “inactive”.

Take `O=C1c2ccccc2C(=O)N1CO`: the Potency entry is “inactive”.

As to `C=CCSSCCC`, the Potency entry is “inactive”.

Regarding `NCC(=O)CCC(=O)O`, the Potency entry was “inactive”.

As for `CCN(CCO)CCCC(C)Nc1ccnc2cc(Cl)ccc12` (stereo not drawn), the activation is 0.519% [at 8.39 µM].

Turning to `CC(=O)Oc1ccc(C(C)=O)cc1`, the Potency entry is “inactive”.

Turning to `CN(Cc1cc(Br)cc(Br)c1N)C1CCCCC1`, the Potency entry is “inactive”.

For the compound `CC(C)=CC(=O)C=C(C)C`, the Potency entry is “inactive”.

Regarding `O=C(O)P(=O)(O)O`, the Potency entry was “inactive”.

In the case of `C/C=C/C(=O)CC`, the Potency entry was “inactive”.

Source of the values: PubChem BioAssay (Tox21).
